In the supplement of paper PMC3334620:
Whole data set: some 33,000 sequences, median “E-score (-0.5 to 0.5)” near -0.054, cut for the highest 2% near 0.39. Many of the other results were omitted from the sample, so the highest values are more common in it than they were.

Target: Ylr278c (UniProt Q05854)
Test: PBM E-score (8-mer binding enrichment) (E-score (-0.5 to 0.5)); higher = stronger / more preferred TF binding
Conditions: protein concentration: 200 nM; construct: GST-DNA-binding domain
Description: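 Universal 'all 10-mer' protein binding microarrays (Agilent AMADID 015681) probed with GST-tagged S. cerevisiae TFs (full-length or DBD) made by in vitro transcription/translation (PURExpress), about 100-200 nM. Bound TF was detected with fluorescent anti-GST. Each ungapped 8-mer (which stands for itself and its reverse complement) is scored by the PBM enrichment score (E-score), a modified Wilcoxon-Mann-Whitney statistic from -0.5 to +0.5, computed with the Universal PBM Analysis Suite. Scale: above 0.35 generally sequence-specific binding.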

Chain of UniProt Q05854 (Q05854 whole entry): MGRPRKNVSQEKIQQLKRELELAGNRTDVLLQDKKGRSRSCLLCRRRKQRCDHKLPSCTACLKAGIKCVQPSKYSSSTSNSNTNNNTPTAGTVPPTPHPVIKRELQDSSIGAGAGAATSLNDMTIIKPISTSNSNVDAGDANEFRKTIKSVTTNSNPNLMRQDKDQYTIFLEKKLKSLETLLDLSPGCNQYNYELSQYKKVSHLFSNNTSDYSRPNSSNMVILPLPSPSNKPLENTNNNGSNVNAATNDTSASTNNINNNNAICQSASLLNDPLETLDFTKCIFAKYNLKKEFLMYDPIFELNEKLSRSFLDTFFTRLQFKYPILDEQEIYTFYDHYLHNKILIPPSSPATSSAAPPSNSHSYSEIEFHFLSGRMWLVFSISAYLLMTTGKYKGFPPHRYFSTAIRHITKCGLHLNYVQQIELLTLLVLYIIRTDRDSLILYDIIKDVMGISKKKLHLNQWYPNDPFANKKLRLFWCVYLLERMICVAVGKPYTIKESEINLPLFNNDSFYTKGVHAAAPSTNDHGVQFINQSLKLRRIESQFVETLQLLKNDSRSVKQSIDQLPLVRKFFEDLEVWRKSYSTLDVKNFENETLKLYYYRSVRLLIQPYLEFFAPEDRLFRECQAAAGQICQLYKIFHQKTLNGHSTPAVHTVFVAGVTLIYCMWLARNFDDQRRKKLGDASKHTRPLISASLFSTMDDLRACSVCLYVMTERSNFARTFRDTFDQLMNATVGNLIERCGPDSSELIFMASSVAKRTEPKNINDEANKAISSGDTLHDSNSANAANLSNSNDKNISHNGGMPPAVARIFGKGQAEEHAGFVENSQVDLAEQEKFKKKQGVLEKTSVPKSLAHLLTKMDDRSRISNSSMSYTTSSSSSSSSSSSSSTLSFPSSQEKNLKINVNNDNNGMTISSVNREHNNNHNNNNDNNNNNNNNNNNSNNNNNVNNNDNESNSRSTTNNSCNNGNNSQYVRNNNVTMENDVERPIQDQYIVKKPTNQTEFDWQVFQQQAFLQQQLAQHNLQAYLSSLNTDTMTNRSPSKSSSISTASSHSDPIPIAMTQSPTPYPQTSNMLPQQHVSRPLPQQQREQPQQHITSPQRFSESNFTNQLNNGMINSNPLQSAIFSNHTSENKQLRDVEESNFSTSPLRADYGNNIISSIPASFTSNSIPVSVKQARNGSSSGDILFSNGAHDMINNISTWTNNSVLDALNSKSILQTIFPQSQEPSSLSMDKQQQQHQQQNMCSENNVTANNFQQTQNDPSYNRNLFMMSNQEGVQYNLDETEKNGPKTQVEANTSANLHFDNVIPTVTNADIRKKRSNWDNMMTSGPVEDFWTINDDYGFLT

Sequence | PBM E-score
AGGCCACG | -0.0792
AGGCACTG | -0.178
GGCTCGGA | 0.38
GAGTCCGA | 0.392
ACCGGGAA | 0.352
ACTCCGTG | 0.449
AAGCTTGA | -0.0383
ACCTCCTA | -0.101
CTACGGCC | 0.123
CGACCGGC | 0.248
ACAAAAGG | 0.0804
AGGACCCG | 0.158
CGATTCCA | 0.056
CGTTGGAA | -0.0729
GCCTCGGA | 0.352
GGTCGGAC | 0.355
ACCGGAGG | 0.441
CGGCGTTC | 0.378
GAGAAGAC | 0.0429
GGGCTACA | -0.0376
TCCGGCCA | 0.409
CAGCGGAA | 0.359

Sequence | PBM E-score
ACACTGCC | 0.154
CCTCCCGA | 0.0701
AAGTCCGA | 0.483
ACTCATCC | -0.0863
CGATTTTC | 0.153
CCCGACGA | 0.213
TACGCCGA | 0.293
ACACCGCT | 0.00228
AATCGGCA | 0.304
ATCCGAGA | 0.299
ACTCTTCA | -0.191
TCAGGAGA | -0.0923
CATCCTTC | -0.0925
ACGGAAGA | 0.169
TAGTCGGA | 0.414
GGGAAATA | 0.0851
ACATTGCA | -0.0533
TCGGAACA | 0.417
CTTATCTA | -0.0407
CATTCCGG | 0.384
ACGCTACT | 0.0556
GTGTCCGA | 0.374

Sequence | PBM E-score
ACCCGGCC | 0.272
ACCCGGTC | 0.202
CGTGATGC | 0.073
GCCGGCCC | 0.248
CCCCGCAA | 0.225
GGGAATCA | -0.0137
AGTCCGAA | 0.425
CGTCGTTC | 0.137
GCCCGGAC | 0.406
CGGAGGAC | 0.423
ATGTCCCA | -0.0785
GCGGAGAA | 0.436
CCTATCAC | -0.119
CGTCCGTA | 0.189
AGCGCGGA | 0.325
CCGTCCCG | 0.348
AAGCGAAG | -0.0624
AGCTCACC | -0.00625
GTGCTCCA | -0.118
ACGGGATC | 0.109
ATCCTCCG | 0.431
ATTCGCTA | -0.0743

Sequence | PBM E-score
AACTCCCG | 0.365
AACCTCCG | 0.466
TGGAGAAA | -0.0369
ACAGACCA | -0.0751
AAACTTGC | -0.0141
AATCCGGC | 0.425
CTGAGCGC | -0.145
CGTCCAAA | 0.14
CCGGATCG | 0.396
AAAAAGAG | -0.21
ACGACCCC | 0.0131
ATCCGGGG | 0.414
AAACCCGA | 0.384
ATGCTTCC | -0.0282
ACCTAACC | 0.0688
AACCTCAT | -0.143
CGTCCGCC | 0.319
CGGAGAAC | 0.445
GATCGGTA | 0.265
CAGATCTA | -0.168
AATGCCGG | 0.421
